High-throughput results from PubChem.
PD-1 reverse act = reversal of PD-1 mediated T-cell inhibition. primary human CD4 T cells, PD-L1 beads, CellTiter-Glo 96 h. activation, % (no concentration beside the values). 29,000 tested, under 10 active. AID 2316; call rule not given here
STK33 kin inh = human STK33 kinase inhibition; ADP-Glo luminescence, MBP substrate; 27,000 compounds, 0.44% hits; inhibition, % at 12.5 µM; Q9BYT3; AID 2322; in the data active means inhibition above about 20%
Target sequence (Q9BYT3 whole entry, looked up): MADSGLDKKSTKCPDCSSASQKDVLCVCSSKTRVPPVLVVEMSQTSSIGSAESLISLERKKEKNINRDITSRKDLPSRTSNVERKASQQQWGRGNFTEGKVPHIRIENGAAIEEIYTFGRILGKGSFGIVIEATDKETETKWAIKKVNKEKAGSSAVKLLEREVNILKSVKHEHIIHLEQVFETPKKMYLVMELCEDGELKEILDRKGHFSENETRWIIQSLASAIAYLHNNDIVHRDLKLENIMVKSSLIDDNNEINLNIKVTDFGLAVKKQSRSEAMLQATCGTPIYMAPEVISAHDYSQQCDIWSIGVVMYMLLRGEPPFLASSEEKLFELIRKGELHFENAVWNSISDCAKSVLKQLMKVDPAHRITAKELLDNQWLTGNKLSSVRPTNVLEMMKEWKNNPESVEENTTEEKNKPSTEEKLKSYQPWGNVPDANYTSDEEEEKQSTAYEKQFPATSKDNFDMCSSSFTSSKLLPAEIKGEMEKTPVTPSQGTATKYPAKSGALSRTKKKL
NOMO-1 viab = STK33 inhibitor candidate reducing NOMO-1 cell viability | 37,000 compounds, 7.5% hits | inhibition, % (test concentration not listed) | NOMO-1 AML viability, CellTiter-Glo luminescence, 72 h; in the data active means inhibition above about 80%
Hits are given with their value. The entries come from a sample that favours hits as a whole.

`Cc1noc(C)c1NC(=O)Nc1ccc2c(c1)CC(=O)N([C@@H](C)CO)C[C@H](C)[C@H](CN(C)Cc1ccc(Cl)c(Cl)c1)O2` gave PD-1 reverse act inactive, STK33 kin inh inactive and NOMO-1 viab 114.
C[C@H]1CN([C@@H](C)CO)C(=O)Cc2cc(NS(=O)(=O)c3ccc(Cl)cc3)ccc2O[C@@H]1CN(C)S(C)(=O)=O was read as STK33 kin inh inactive and NOMO-1 viab inactive.
Screening Cc1ccc(S(=O)(=O)Nc2ccc3c(c2)CC(=O)N([C@@H](C)CO)C[C@H](C)[C@H](CN(C)Cc2ccc(Oc4ccccc4)cc2)O3)cc1 returned PD-1 reverse act inactive, STK33 kin inh inactive and NOMO-1 viab 120.
For COc1ccc(-n2c(SCC(=O)Nc3ccc(C(N)=O)cc3)nc3sc4c(c3c2=O)CCCC4)cc1 the results were STK33 kin inh inactive and NOMO-1 viab inactive.
For Cc1ccc(SC(C)C(=O)c2ccc(C)c(Cl)c2)cc1 (stereo not given) the results were PD-1 reverse act inactive, STK33 kin inh inactive and NOMO-1 viab inactive.
For O=C(COc1ccccc1Br)NCc1cccnc1 the results were PD-1 reverse act inactive, STK33 kin inh inactive and NOMO-1 viab inactive.
COc1ccc(NC(=O)Nc2cccc3c2O[C@@H](CN(C)Cc2ccc4c(c2)OCO4)[C@H](C)CN([C@@H](C)CO)C3=O)cc1 was read as PD-1 reverse act inactive and NOMO-1 viab 115.
`CNC[C@H]1Oc2c(NC(=O)C3CC3)cccc2C(=O)N([C@H](C)CO)C[C@H]1C` gave PD-1 reverse act inactive and NOMO-1 viab inactive.
Screening C[C@@H]1CN([C@@H](C)CO)C(=O)Cc2cc(NC(=O)Nc3ccc(C(F)(F)F)cc3)ccc2O[C@@H]1CN(C)S(=O)(=O)c1ccc(F)cc1 returned PD-1 reverse act inactive, STK33 kin inh inactive and NOMO-1 viab 100.
`COc1ccc(NC(=O)Nc2ccc3c(c2)C(=O)N([C@H](C)CO)C[C@@H](C)[C@H](CN(C)Cc2ccc(Cl)c(Cl)c2)O3)cc1` gave PD-1 reverse act inactive, STK33 kin inh inactive and NOMO-1 viab inactive.
For Cc1noc(C)c1S(=O)(=O)NCC1COc2ccccc2O1 (stereo not given) the results were PD-1 reverse act inactive and NOMO-1 viab inactive.
`COc1ccc(S(=O)(=O)Nc2ccc3c(c2)C(=O)N([C@@H](C)CO)C[C@@H](C)[C@@H](CN(C)Cc2ccccc2)O3)cc1` gave NOMO-1 viab inactive.
CC[C@]1(O)C[C@H]2CN(CCc3c([nH]c4ccccc34)[C@@](C(=O)OC)(c3cc4c(cc3OC)N(C=O)[C@H]3[C@@](O)(C(=O)OC)[C@H](OC(C)=O)[C@@]5(CC)C=CCN6CC[C@]43[C@@H]65)C2)C1 was read as PD-1 reverse act inactive, STK33 kin inh inactive and NOMO-1 viab 94.
Screening CC(=O)Nc1ccccc1NC(=O)CN(C)S(=O)(=O)c1ccc(Cl)cc1 returned PD-1 reverse act inactive, STK33 kin inh inactive and NOMO-1 viab inactive.
Screening CCn1c(Sc2ncnc3c2sc2nc(C)cc(C)c23)nnc1-c1cccs1 returned PD-1 reverse act inactive and NOMO-1 viab 104.
`C[C@H]1CN([C@@H](C)CO)C(=O)Cc2cc(NC(=O)Cn3cnnn3)ccc2O[C@H]1CN(C)S(=O)(=O)c1ccc(Cl)cc1` gave PD-1 reverse act inactive, STK33 kin inh inactive and NOMO-1 viab inactive.
`NC(=O)c1c(NC(=O)COc2ccc(Br)cc2Cl)sc2c1CCCC2` gave STK33 kin inh inactive and NOMO-1 viab inactive.
COC1C=CC23c4cc5c(cc4CN(C[C@H]2O)[C@@H]3C1)OCO5 (stereo not given in full) was read as STK33 kin inh inactive and NOMO-1 viab inconclusive.
`C[C@@H]1CN([C@H](C)CO)C(=O)c2cccc(NC(=O)c3nc4ccccc4s3)c2O[C@@H]1CN(C)Cc1ccc2c(c1)OCO2` gave PD-1 reverse act inactive and NOMO-1 viab inactive.
`C[C@@H]1CN([C@H](C)CO)C(=O)c2cccc(NC(=O)Nc3ccc4c(c3)OCO4)c2O[C@@H]1CN(C)Cc1ccc2c(c1)OCO2` gave NOMO-1 viab inactive.
Screening CN1C(=O)c2ccccc2-n2c(nc3ccccc3c2=O)[C@@]12O[C@H]2c1ccccc1 returned PD-1 reverse act inactive, STK33 kin inh inactive and NOMO-1 viab 104.
For Cc1ccc(C(=O)c2ccc(Oc3ccccc3)cc2)cc1 the results were PD-1 reverse act inactive and NOMO-1 viab inactive.
For C[C@@H]1CN([C@@H](C)CO)C(=O)c2cc(NC(=O)NC3CCCCC3)ccc2O[C@H]1CN(C)Cc1ccc(-c2ccccc2)cc1 the results were PD-1 reverse act inactive and NOMO-1 viab 100.
COc1ccc(C)cc1S(=O)(=O)N(C)CC(=O)Nc1ccc(F)c(Cl)c1 was read as PD-1 reverse act inactive, STK33 kin inh inactive and NOMO-1 viab inactive.
`O=c1c(-c2ccccc2)c(O)cc(-c2ccc(F)cc2)n1-c1ccccc1` gave PD-1 reverse act inactive and NOMO-1 viab inactive.
For C[C@H]1CN([C@@H](C)CO)C(=O)Cc2cc(NC(=O)Nc3ccc(F)cc3)ccc2O[C@@H]1CN(C)S(=O)(=O)c1ccc(F)cc1 the results were PD-1 reverse act inactive, STK33 kin inh inactive and NOMO-1 viab inactive.
For C[C@@H]1CN([C@H](C)CO)C(=O)c2cc(NC(=O)Nc3ccc4c(c3)OCO4)ccc2O[C@H]1CN(C)Cc1ccncc1 the results were PD-1 reverse act inactive, STK33 kin inh inactive and NOMO-1 viab inactive.
For CCN(CC)CCNc1ncnc2c1sc1nc(N3CCCC3)c3c(c12)CC(C)(C)OC3 the results were PD-1 reverse act inactive, STK33 kin inh inactive and NOMO-1 viab 113.
For C[C@H]1CN([C@@H](C)CO)C(=O)c2cc(NC(=O)Cc3ccccc3)ccc2O[C@@H]1CN(C)S(=O)(=O)c1ccccc1 the results were PD-1 reverse act inactive, STK33 kin inh inactive and NOMO-1 viab inactive.
O=C(CN1CCc2ccccc2C1)Nc1ccc(S(=O)(=O)N2CCOCC2)cc1 was read as PD-1 reverse act inactive, STK33 kin inh inactive and NOMO-1 viab inactive.
`C[C@H](CO)N1C[C@H](C)[C@H](CN(C)Cc2ccc(-c3ccccc3)cc2)Oc2c(NC(=O)C3CC3)cccc2C1=O` gave PD-1 reverse act inactive and NOMO-1 viab inactive.
Screening CC(=O)N1N=C2c3ccccc3CCC2C1c1cccs1 (stereo not given) returned PD-1 reverse act inactive and NOMO-1 viab inactive.
Screening C[C@H]1CN([C@@H](C)CO)C(=O)Cc2cc(NS(=O)(=O)c3cn(C)cn3)ccc2O[C@@H]1CN(C)S(=O)(=O)c1ccc(Cl)cc1 returned PD-1 reverse act inactive, STK33 kin inh inactive and NOMO-1 viab inactive.
Screening S=c1cc[nH]c(=S)n1-c1nc(-c2ccccc2)sc1-c1ccccc1 returned PD-1 reverse act inactive and NOMO-1 viab inactive.
For C[C@@H]1CN([C@@H](C)CO)C(=O)c2cc(NC(=O)Nc3ccccc3)ccc2O[C@H]1CN(C)Cc1ccc(Cl)c(Cl)c1 the results were PD-1 reverse act inactive and NOMO-1 viab 124.
Screening COc1ccc(C[C@H](N)C(=O)N[C@H]2[C@@H](O)[C@H](n3cnc4c(N(C)C)ncnc43)O[C@@H]2CO)cc1 returned STK33 kin inh inactive and NOMO-1 viab 120.4.
OC(COCc1ccccc1)Cn1c2ccccc2c2ccccc21 (stereo not given) was read as PD-1 reverse act inactive and NOMO-1 viab 89.
`Cc1ccc(S(=O)(=O)N(CC(=O)O)c2ccc(Br)cc2)cc1` gave PD-1 reverse act inactive, STK33 kin inh inactive and NOMO-1 viab inactive.
Screening CCN(C(=S)Nc1ccc(C)cc1)c1ccccc1 returned PD-1 reverse act inactive, STK33 kin inh inactive and NOMO-1 viab inactive.
